Screening data from PubChem.
Hits are enriched below; roughly 1.9% of the tested compounds scored in any of these assays.
PrP 5UTR inh – inhibition of PrP 5' UTR reporter expression. inhibition, % (concentration not given with the values). cell-based PrP 5' UTR mRNA reporter, plate reader. AID 488862. 340,000 tested, 0.35% active; in the data active = inhibition above about 52%; note: 0 = median of the neutral control wells
PriA SSB inh – K. pneumoniae PriA-SSBct interaction inhibition | AlphaScreen SSBct-PriA binding, biotinylated peptide | inhibition, % at 33 µM | 430,000 tested, 0.6% active | AID 1272365; in the data active = inhibition mostly above about 37%, no sharp cut-off; inactive = mostly below about 20%;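 note: plate controls were negative control peptide for no effect and reference peptide for full effect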
RecA splice inh – inhibitors of M. tuberculosis RecA intein splicing. 290,000 tested, 0.75% active. AID 2221. inhibition, % (test concentration not listed). P9WHJ3. cell-free RecA intein splicing, fluorescence; in the data active = inhibition above about 30%;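 note: 0% = vehicle wells and 100% = reference inhibitor control wells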
PrPC surface inh – reduces human prion protein on the cell surface | cell surface PrPC, TR-FRET read-out | inhibition, % at 13.8 µM | 370,000 tested, 0.43% active; in the data active = inhibition above about 24%; note: 0% = median of the test wells and 100% = reference compound wells
PfHsp40 rescue – compounds rescuing yeast from Plasmodium falciparum HSP40 toxicity; S. cerevisiae expressing PfHsp40, growth rescue, ATP luminescence; 340,000 tested, 0.68% active; growth rescue, % at 12.5 µM; AID 504582; in the data active = growth rescue above about 28%, passing the limit was not always enough;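 note: yeast W303a lacking pdr1 and pdr3 grown in galactose medium; growth measured after three days at 30 °C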
BJeLR lethal – BJeLR cell viability loss; BJeLR (HRASV12) viability, CellTiter-Glo ATP luminescence, 48 h; inhibition, % (test concentration not listed); 300,000 tested, 0.17% active; AID 1554; in the data active = inhibition above about 50%
GFP chromo cs – counter-screen: blocks GFP chromophore formation | shares compounds with RecA splice inh | cell-free GFP chromophore formation, fluorescence | EC50, µM | 2,100 tested, 83% active; call rule not given here
Numbers without * were called inactive; ? = inconclusive; nt = no result given.

SMILES	PrP 5UTR inh	PriA SSB inh	RecA splice inh	PrPC surface inh	PfHsp40 rescue	BJeLR lethal	GFP chromo cs
CCCCn1c(NS(=O)(=O)c2ccccc2)c(S(=O)(=O)c2ccc(C)cc2)c2nc3ccccc3nc21	-13.7	57.8*	75.9*	-9.4	-0.7	0.3	?
CCN(CC)S(=O)(=O)c1ccc(C(=O)NCC[C@H](O)c2ccc3c(c2)OCO3)cc1	nt	-12.0	nt	nt	nt	nt	nt
CSc1nnc(NC(=O)NC(C)(C)C)s1	nt	-48.0	nt	nt	nt	nt	nt
COc1ccccc1C(=O)N1CCN(c2nccn2-c2ccc(C)cc2)CC1	nt	68.5	nt	nt	nt	nt	nt
CSCCC1C(C#N)=C(N)Oc2n[nH]c(-c3cccs3)c21 (stereo unspecified)	-25.6	-6.0	84.9*	-4.3	0.1	-10.1	9.13*
CC(=O)Oc1ccc2ccccc2c1C(NC(=O)Cc1ccccc1)c1ccc(Cl)cc1 (stereo unspecified)	-16.7	8.1	43.2*	19.5	40.4*	-12.1	>38
CC(=O)Nc1cccc(NC(=O)CSc2ncc(C(=O)Nc3ccccc3)c(=O)n2C)c1	-13.3	-23.0	47.2*	-0.8	0.9	17.7	39.7*
O=C(O)C1CCCN(c2cc(C3CC3)ncn2)C1 (stereo unspecified)	nt	1.0	nt	nt	nt	nt	nt
COC(=O)c1cc(C)nc2c1C(=O)C(=O)C=C2N1CCOCC1	9.4	-4.8	95.9*	-16.0	-0.4	9.9	0.968*
O=C(c1ccco1)N1CCN(CCCCN2C(=O)c3ccccc3C2=O)CC1	-49.6	-5.3	-2.1	-8.8	0.5	7.7	nt
Cc1cc(-c2[nH]nc3c2C(c2cccc(O)c2)C(C#N)=C(N)O3)c(C)s1 (stereo unspecified)	-20.8	3.1	82.8*	-0.7	-0.4	-6.0	9.32*
CCN1C(=O)c2c(C)nc3ccccc3c2C1=O	-17.3	2.6	47.4*	nt	1.0	-11.0	2.24*
N#Cc1ccc(NCCc2ccccn2)c([N+](=O)[O-])c1	1.9	3.2	0.2	-34.7	0.8	0.6	nt
CCC(=O)c1ccc(OCC(O)CNCc2ccc(F)cc2)cc1 (stereo unspecified)	-1.8	5.6	-1.7	0.9	2.6	8.9	nt
Cc1ccc2oc([C@H]3CC(=O)N(c4ccccc4)C3)nc2c1	nt	-13.0	nt	nt	nt	nt	nt
CCc1ccc(S(=O)(=O)NCC(C)(O)COC)cc1 (stereo unspecified)	nt	0.0	nt	nt	nt	nt	nt
CCOC(=O)C1(Cc2ccccc2)CCCN(CCO)C1 (stereo unspecified)	-64.1	-1.0	3.7	2.4	-0.1	-3.5	nt
CCOC(=O)CCC(=O)N1CCN(C(=O)C2CC2c2ccccc2)CC1 (stereo unspecified)	nt	-3.0	nt	nt	nt	nt	nt
Cc1cc(Br)c(OCc2ccc(C(=O)NN=C3CC(=O)CC(C)(C)C3)cc2)c(Br)c1	nt	-4.7	nt	nt	nt	nt	nt
COC(=O)c1ccc(C(=O)OC)c(-n2c(=O)c3ccccc3c3ccccc3c2=O)c1	-14.6	6.4	40.4*	-2.7	0.4	-3.0	25.2*
COC(CNC(=O)C1CCCN1C(=O)OCc1ccccc1)OC (stereo unspecified)	-6.3	-5.5	0.5	6.6	-0.4	-3.3	nt
COc1ccc(NC(=O)CCc2nc3sc4c(c3c(=O)[nH]2)CCCCC4)cc1Cl	nt	0.0	nt	nt	nt	nt	nt
COc1cccc2c1C(=O)c1c(O)c3c(c(O)c1C2=O)CC(O)(C(C)=O)CC3OC1CC(O)C(O)C(C)O1 (stereo unspecified)	6.7	22.4	nt	-50.1	-0.8	nt	nt
CCOc1ccccc1CNC(=O)c1cn(-c2ccc(Cl)cc2)nn1	nt	4.0	nt	nt	nt	nt	nt
COc1cc2c(cc1OC)-c1c(OC)c(OC)cc3c1C(C2)N(C)CC3 (stereo unspecified)	-6.3	20.8	71.0*	-51.5	0.1	-9.0	4.33*
SMILES	PrP 5UTR inh	PriA SSB inh	RecA splice inh	PrPC surface inh	PfHsp40 rescue	BJeLR lethal	GFP chromo cs
CN1CCc2nc(SCC(=O)Nc3ccc(OC(F)(F)F)cc3)c(C#N)c(-c3cccs3)c2C1	-58.7	-3.0	88.3*	-0.3	0.9	-10.7	3.88*
CCOC(=O)C1CCN(C(=O)C(C)N(c2ccc(Oc3ccccc3)cc2)S(C)(=O)=O)CC1 (stereo unspecified)	-17.3	-6.7	0.2	9.5	0.1	3.9	nt
COc1ccc(S(=O)(=O)Nc2c(O)ccc3ccccc23)cc1OC	-14.4	4.5	95.6*	-0.9	13.3	0.5	4.62*
Cc1ccc(S(=O)(=O)c2c(N)n(CCC(C)C)c3nc4ccccc4nc23)cc1	-7.4	10.2	84.5*	5.6	0.3	-0.7	10.9*
COc1cc2c(cc1OC)-c1c3c(cc4c1[C@@H](C2)N(C)CC4)OCO3	5.4	22.9	43.7*	-4.9	-1.4	-1.9	21.1*
O=C1C(Cl)=C(N2CCOCC2)C(=O)N1c1ccccc1Cl	-24.5	4.3	85.9*	nt	-0.4	-28.3	5.62*
O=C(c1ccccc1)c1ccc(OCC(O)CNCc2ccc(F)cc2)cc1 (stereo unspecified)	-3.3	-1.5	2.5	-0.3	1.0	8.3	nt
CCCC(=O)Nc1ccc(C(=O)NNC(=S)NC(=O)c2cccs2)cc1	-23.0	-9.5	-0.1	-4.1	2.8	2.0	nt
CNC(=O)CSc1nc(N)c2c3c(sc2n1)CCC3	nt	-2.0	-3.2	-1.2	-1.2	nt	nt
Nc1cccc2c(O)cccc12	-20.6	12.2	55.9*	0.0	0.6	-4.5	37.1*
CC1=NNC(=O)C1Cc1ccccc1C (stereo unspecified)	5.3	5.2	95.3*	-0.9	1.4	-3.9	0.737*
O=c1oc(-c2ccc(F)cc2)nc2ccsc12	-8.8	-6.6	26.1	-1.8	-0.3	11.7	nt
CC(C)(C)c1cc[n+](C2=C([O-])c3ccccc3C(=O)/C2=N\S(=O)(=O)c2cccs2)cc1	nt	nt	77.8*	-54.0	nt	-6.8	0.962*
Cc1noc2ncnc(Sc3ccccc3Cl)c12	-5.1	0.4	45.0*	-5.4	-1.4	4.4	38.4*
[O-][N+]1=c2ccc(Nc3ccccc3)cc2=NC12CCCCC2	-14.4	57.0*	80.0*	-10.4	0.0	23.6	11*
O=C(O)c1cccc(NC2=C(n3nnc4ccccc43)C(=O)c3ccccc3C2=O)c1	-35.8	-8.1	77.9*	-46.5	1.0	17.7	1.92*
O=C(NCc1ccccn1)C(=O)NCC1OCCN1S(=O)(=O)c1ccc(Br)cc1 (stereo unspecified)	-22.6	8.3	-1.3	-4.0	0.3	4.9	nt
CC1=NNC(=O)C1C(c1ccc(F)cc1)C(C#N)C#N (stereo unspecified)	-7.7	-18.5	85.3*	0.7	-1.3	3.4	16.6*
O=[N+]([O-])c1c(NCCCO)cc(SCc2ccco2)c2nonc12	-24.2	-8.4	64.5*	-29.7	0.4	-6.6	26.8*
CC(C)Cc1ccc(-c2cc(=O)[nH][nH]2)cc1	-37.4	-2.1	92.1*	5.9	-1.9	4.3	2.6*
CN1CCN(C2=C(Cl)C(=O)N(c3ccc(Cl)c(Cl)c3)C2=O)CC1	2.5	11.9	67.9*	nt	-1.9	-28.0	2.29*
COC(=O)[C@@H]1C[C@]2(OC(=O)c3ccccc3)C=CC(=O)C[C@@H]2N1C(=O)OCc1ccccc1	-1.0	-4.8	56.4*	3.6	0.1	-8.2	32.4*
COc1ccc(-c2ccc(=O)[nH]n2)cc1	-5.2	-11.1	-1.8	nt	-0.9	-12.7	nt
